Assay results from a collection of fitness landscapes (doi:10.1016/j.celrep.2020.107928).
In all, about 81,000 sequences were measured (“one-hybrid fitness for binding parS DNA”: median about -0.17, highest 2% from about 0.51 on). This is one part of a sample in which the highest values are shown more often than they occur.

B1: Caulobacter ParB omega fusion; a variant is named by its letters at X, in order, B8GW30 (parent)
chain: MESVVVGEPGMSEGRRGLGRGLSALLGEVDAAPAQAPGEQLGGSREAPIEILQRNPDQPRRTFREEDLEDLSNSIREKGVLQPILVRPSPDTAGEYQIVAGERAWRAAQRAGLKTVPIMVRELDDLAVLEIGIIENVQRADLNVLEEALSYKVLMEKFERTQENIAQTIGKSXSHVANXMRLLXLPDEVQSYLVSGELTAXHARAIAAAADPVALAKQIIEGGLSVRETEALARKAPNLSAGKSKGGRPPRVKDTDTQALESDLSSVLGLDVSIDHRGSTGTLTITYATLEQLDDLCNRLTRGI

Variants of: B1
Test: one-hybrid fitness for binding parS DNA (scaled: cognate 1, non-cognate 0); higher = stronger binding
Details: with parS DNA site
Procedure, shortened: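 Caulobacter ParB libraries with four specificity codons randomised were screened by bacterial one-hybrid selection in the E. coli USO strain, using a HIS3 reporter whose site lies 19 bp from the promoter. Selection ran for 48 hours at 37°C on M9 lacking histidine, with 0.1 mM IPTG and 5 mM 3-AT. Plasmids were Illumina-sequenced before and after selection, three replicate libraries were pooled, and variants with under 10 reads were dropped. Fitness is the log change in each variant's read ratio to wild type, rescaled against the cognate and non-cognate sites.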

| Variant | one-hybrid fitness for binding parS DNA |
| --- | --- |
| MPRE | ≤ 0.2 |
| IDTG | ≤ 0.2 |
| PPTT | ≤ 0.2 |
| RHPH | ≤ 0.2 |
| PTAI | ≤ 0.2 |
| RPWA | ≤ 0.2 |
| RCWA | 0.68 |
| RWWA | 0.254 |
| RMWA | 0.634 |
| NAWA | ≤ 0.2 |
| RAWA | 0.598 |
| RLWA | 0.648 |
| DLWA | ≤ 0.2 |
| PWGP | ≤ 0.2 |
| CSAK | ≤ 0.2 |
| HTAP | ≤ 0.2 |
| VEFT | ≤ 0.2 |
| QGNA | ≤ 0.2 |
| YNSE | ≤ 0.2 |
| QDDR | ≤ 0.2 |
| TNQC | ≤ 0.2 |
| APGM | ≤ 0.2 |
| QNSI | ≤ 0.2 |
| RHWA | 0.486 |
| RSWA | 0.546 |

| Variant | one-hybrid fitness for binding parS DNA |
| --- | --- |
| RTWA | 0.626 |
| RKWA | 0.58 |
| RGWA | 0.282 |
| RRWA | 0.834 |
| NRWA | ≤ 0.2 |
| RFWA | 0.481 |
| WTTC | ≤ 0.2 |
| NRTE | ≤ 0.2 |
| GCLA | ≤ 0.2 |
| YTTD | ≤ 0.2 |
| EGCL | ≤ 0.2 |
| FWSR | ≤ 0.2 |
| PAVQ | ≤ 0.2 |
| QHPF | ≤ 0.2 |
| LPIQ | ≤ 0.2 |
| RGQH | ≤ 0.2 |
| RGLG | 0.597 |
| RGKP | ≤ 0.2 |
| RGQP | ≤ 0.2 |
| RGLP | ≤ 0.2 |
| RGSH | ≤ 0.2 |
| RGQG | 0.727 |
| RGVG | 0.502 |
| RGLH | ≤ 0.2 |
| RGSP | ≤ 0.2 |

| Variant | one-hybrid fitness for binding parS DNA |
| --- | --- |
| RGKG | 0.896 |
| RGSG | 0.771 |
| PKPQ | ≤ 0.2 |
| PRNG | ≤ 0.2 |
| HPRY | ≤ 0.2 |
| RGCM | ≤ 0.2 |
| RGAN | ≤ 0.2 |
| RGCP | ≤ 0.2 |
| RGPG | 0.298 |
| RGDG | 0.496 |
| RGFG | 0.504 |
| RGNH | ≤ 0.2 |
| RGNG | 0.801 |
| RGIG | 0.47 |
| RGYG | 0.576 |
| RGCG | 0.558 |
| RGAG | 0.661 |
| PPPF | ≤ 0.2 |
| VAEC | ≤ 0.2 |
| FHHI | ≤ 0.2 |
| RGAI | ≤ 0.2 |
| LDML | ≤ 0.2 |
| CFTC | ≤ 0.2 |
| MHTL | ≤ 0.2 |
| NSGN | ≤ 0.2 |

| Variant | one-hybrid fitness for binding parS DNA |
| --- | --- |
| MIEG | ≤ 0.2 |
| RGHG | 0.65 |
| RGRH | ≤ 0.2 |
| RGHN | ≤ 0.2 |
| RGHP | ≤ 0.2 |
| RGWR | ≤ 0.2 |
| RGRG | 0.874 |
| RGWY | ≤ 0.2 |
| RGRN | 0.341 |
| RGGD | ≤ 0.2 |
| RGGH | ≤ 0.2 |
| RGGG | 0.64 |
| RGWG | 0.51 |
| KLKH | ≤ 0.2 |
| KDID | ≤ 0.2 |
| PVSF | ≤ 0.2 |
| QEKR | ≤ 0.2 |
| MRPT | ≤ 0.2 |
| NPTS | ≤ 0.2 |
| FQVG | ≤ 0.2 |
| NYES | ≤ 0.2 |
| DYNA | ≤ 0.2 |
| EYNA | ≤ 0.2 |
| RYNA | 0.58 |
| RYDA | 0.559 |

| Variant | one-hybrid fitness for binding parS DNA |
| --- | --- |
| FRQS | ≤ 0.2 |
| WVAL | ≤ 0.2 |
| HINS | ≤ 0.2 |
| FSFV | ≤ 0.2 |
| GGMR | ≤ 0.2 |
| RHIS | 0.813 |
| RHPS | 0.475 |
| RHYS | 0.976 |
| RHHN | 0.391 |
| RHRN | 0.374 |
| RHRS | 0.823 |
| RHHS | 0.914 |
| RHIP | ≤ 0.2 |
| RHYH | 0.223 |
| RHRD | ≤ 0.2 |
| RHID | ≤ 0.2 |
| RHHD | ≤ 0.2 |
| TIDD | ≤ 0.2 |
| PRIM | ≤ 0.2 |
| TPSD | ≤ 0.2 |
| ANRF | ≤ 0.2 |
| TMCR | ≤ 0.2 |
| DPAI | ≤ 0.2 |
| RHWS | 0.925 |
| RHLD | ≤ 0.2 |

| Variant | one-hybrid fitness for binding parS DNA |
| --- | --- |
| RHWN | 0.305 |
| RHLS | 0.978 |
| RHWP | ≤ 0.2 |
| RHLH | 0.229 |
| TAQE | ≤ 0.2 |
| RTCV | ≤ 0.2 |
| LSSK | ≤ 0.2 |
| YMSG | ≤ 0.2 |
| SLTS | ≤ 0.2 |
| RDQG | ≤ 0.2 |
| RLQG | 1.01 |
| RMQG | 1.01 |
| RCQG | 1.02 |
| RPQG | ≤ 0.2 |
| RSQP | ≤ 0.2 |
| RMQR | 0.223 |
| RMQQ | ≤ 0.2 |
| RSQG | 0.995 |
| RLQD | ≤ 0.2 |
| RSQH | 0.296 |
| RLQN | 0.471 |
| FGAV | ≤ 0.2 |
| AVLG | ≤ 0.2 |
| GATL | ≤ 0.2 |
| VSCH | ≤ 0.2 |

| Variant | one-hybrid fitness for binding parS DNA |
| --- | --- |
| FRAR | ≤ 0.2 |
| KNVC | ≤ 0.2 |
| PTQM | ≤ 0.2 |
| HSEM | ≤ 0.2 |
| RTQF | 0.213 |
| RIQG | 0.999 |
| RTQR | ≤ 0.2 |
| RIQF | 0.272 |
| DFQG | ≤ 0.2 |
| RFQG | 0.965 |
| RIQR | ≤ 0.2 |
| RTQG | 1 |
| NFQG | ≤ 0.2 |
| NSFG | ≤ 0.2 |
| LQRT | ≤ 0.2 |
| MPTI | ≤ 0.2 |
| ANTA | ≤ 0.2 |
| ARCH | ≤ 0.2 |
| HTWT | ≤ 0.2 |
| RDAT | ≤ 0.2 |
| RPAT | ≤ 0.2 |
| RCAT | 0.921 |
| RSAT | 0.869 |
| REAT | ≤ 0.2 |
| RSAR | ≤ 0.2 |

| Variant | one-hybrid fitness for binding parS DNA |
| --- | --- |
| LAGT | ≤ 0.2 |
| HRLD | ≤ 0.2 |
| HMAN | ≤ 0.2 |
| WKAR | ≤ 0.2 |
| SDCR | ≤ 0.2 |
| RVTY | 0.459 |
| RVTP | ≤ 0.2 |
| RVTK | ≤ 0.2 |
| RVTD | ≤ 0.2 |
| RVTH | 0.22 |
| RVTF | 0.202 |
| RVTS | 0.972 |
| RVTT | 0.949 |
| RVTM | 0.299 |
| RVTC | 0.982 |
| RVTG | 0.992 |
| RVTN | 0.432 |
| QREG | ≤ 0.2 |
| GTSR | ≤ 0.2 |
| ARHM | ≤ 0.2 |
